PubChem BioAssay (NCATS)
“And” between values parts separate entries of the source, which are not always exact repeats. Identical values can stand only once. Results filed as inconclusive are left out. Unmarked numbers belong to inactive results. The source made the active and inactive calls. Calls follow the shape of the dose curve; as a rule, active = well fitted curve in the direction sought with a large enough effect; inconclusive = small, poorly fitted or top-dose-only effect, or another doubt; inactive = no such curve, though single readings can be large; an effect the other way counts as inactive or inconclusive.

Legend:
[1] = Viability qHTS for spleen associated tyrosine kinase inhibitor (SYKi) naive MV4-11 cells (AID 1963823); also: nearly all actives have a fitted effect of over 40% in size
Outline: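 Viability of MV4-11 AML cells lacking prior SYK inhibitor exposure is scored by CellTiter-Glo luminescence following 72 hr compound incubation at 37 C, 5% CO2, seeded at 500 cells per well.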

[2] = Viability qHTS for spleen associated tyrosine kinase inhibitor (SYKi) drug resistant MV4-11 cells (AID 1963824); also: nearly all actives have a fitted effect of over 35% in size
Outline: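 SYK-inhibitor-resistant MV4-11 AML cells were seeded at 500 per well onto compound and cultured 72 hours (37 °C, 5% CO2). CellTiter-Glo was then added, and after 10 min at room temperature, luminescence gave viability.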

[3] = Quantitative highthroughput screen to assess conditional lethalithy of NOMO1 cells grown in RPMI1640 with untreated serum (RPMI+s) (AID 1963876); also: nearly all actives have a fitted effect of over 35% in size;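 as to Viability: 100% = DMSO wells and 0% = empty wells without cells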
Outline: (§1)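 Each medium arm—HPLM with 10% dialyzed FBS, or RPMI1640 with 5 mM glucose and 10% untreated or dialyzed FBS—was screened against an 11-point, 3-fold compound titration for 48 h at 37 °C, with CellTiter-Glo luminescence as endpoint.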

[4] = Quantitative highthroughput screen to assess conditional lethalithy of NOMO1 cells grown in RPMI1640 with dialyzed fetal bovine serum (RPMI+ds) (AID 1963877); also: nearly all actives have a fitted effect of over 30% in size;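 as to Viability: series mostly up to about 46 µM; 100% = DMSO control wells and 0% = empty wells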
Outline: as §1

[5] = Quantitative highthroughput screen to assess conditional lethalithy of NOMO1 cells grown in Human Plasma-Like Medium with dialyzed fetal bovine serum (HPLM+ds) (AID 1963878); also: nearly all actives have a fitted effect of over 35% in size;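 as to Viability: 100% = DMSO wells and 0% = empty wells on each plate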
Outline: as §1

[6] = Quantitative highthroughput screen to assess conditional lethalithy of P12 Ichikawa cells grown in RPMI1640 with untreated serum (RPMI+s) (AID 1963881); conditions: Potency: viability; also: nearly all actives have a fitted effect of over 35% in size;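 as to Viability: series mostly up to about 46 µM; 100% = DMSO wells and 0% = empty wells without cells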
Outline: as §1

[7] = Cellular viability qHTS for adrenocortical cancer (ACC) cell line NCI-H295R (AID 1963990); also: nearly all actives have a fitted effect of over 60% in size
Outline: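 Viability of NCI-H295R after 48 h of treatment (final up to 46 uM) measured through cellular ATP luminescence.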

[8] = Quantitative highthroughput screen to assess conditional lethalithy of P12 Ichikawa cells grown in RPMI1640 with dialyzed fetal bovine serum (RPMI+ds) (AID 1963880); conditions: Potency: P12-Ichikawa viability; also: nearly all actives have a fitted effect of over 35% in size;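 as to Viability: 100% = DMSO wells and 0% = empty wells on each plate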
Outline: as §1

[9] = Cellular viability qHTS for adrenocortical cancer (ACC) cell line SW-13 (AID 1963989); conditions: SW-13 ACC cells viability, CellTiter-Glo, 48 h; activity (max response): stronger effect = lower value; also: nearly all actives have a fitted effect of over 65% in size;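 as to activity (max response): cells grown in serum-free medium with ITS supplement; % is scaled to controls: 0 for no effect and ±100 for the full control effect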
Outline: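 Here, serum-free SW-13 cultures were dosed up to 46 uM. Following 48 h, ATP-dependent luminescence (CellTiter-Glo) reported viable cells, and logistic modeling produced IC50 values.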

[10] = Quantitative highthroughput screen to assess conditional lethalithy of SEM cells grown in Human Plasma-Like Medium with dialyzed fetal bovine serum (HPLM+ds) (AID 1963882); also: nearly all actives have a fitted effect of over 35% in size; as to Viability: series mostly up to about 46 µM
Outline: as §1

[11] = Quantitative highthroughput screen to assess conditional lethalithy of SEM cells grown in RPMI1640 with unreated serum (RPMI+s) (AID 1963883); also: nearly all actives have a fitted effect of over 35% in size;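 as to Viability: 100% = DMSO wells and 0% = empty wells without cells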
Outline: as §1

[12] = Quantitative highthroughput screen to assess conditional lethalithy of SEM cells grown in RPMI1640 with dialyzed fetal bovine serum (RPMI+ds) (AID 1963884); also: nearly all actives have a fitted effect of over 35% in size;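 as to Viability: series mostly up to about 46 µM; 100% = DMSO control wells and 0% = empty wells without cells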
Outline: as §1

[13] = Quantitative highthroughput screen to assess conditional lethalithy of P12 Ichikawa cells grown in Human Plasma-Like Medium with dialyzed fetal bovine serum (HPLM+ds) (AID 1963879); conditions: Potency: viability; also: nearly all actives have a fitted effect of over 35% in size; as to Viability: series mostly up to about 46 µM
Outline: as §1
Potency is read from the fitted curve at half-maximal effect.

| SMILES | Potency [1] | Potency [2] | Potency [3] | Potency [4] | Potency [5] | Potency [6] | Potency [7] | Potency [8] | activity (max response) [9] | Potency [10] | Potency [11] | Potency [12] | Potency [9] | Potency [13] |
| --- | --- | --- | --- | --- | --- | --- | --- | --- | --- | --- | --- | --- | --- | --- |
| Cc1cc2c(F)c(Oc3ncnn4cc(OC[C@@H](C)O)c(C)c34)ccc2[nH]1 | 5.9 µM (active) | 9.34 µM (active) | inactive | inactive | inactive | 18.7 µM (active) | inactive |  |  |  |  |  |  |  |
| CN1C(=O)C(Cc2c[nH]c3ccccc23)NC1=S (centres undefined) | inactive | 8.33 µM (active) | inactive | inactive | inactive | inactive |  | inactive | 7.04% |  |  |  |  |  |
| O=C1CCCC2=C1C(c1[nH]ncc1Cl)N=C(Nc1nc3ccccc3o1)N2 (centres undefined) | 8.33 µM (active) | 14.6 µM (active) and 13.2 µM (active) | inactive | inactive | 18.7 µM (active) |  | inactive |  | -9.4% | inactive |  |  |  |  |
| Cn1cc(-c2ccncc2)c(-c2ccc(OCc3ccc4ccccc4n3)cc2)n1 | 4.11 µM (active) | 7.42 µM (active) | inactive | inactive | inactive |  |  | 8.33 µM (active) |  | inactive | inactive |  |  |  |
| CNC(=O)c1nn(C)c2c1C(C)(C)Cc1cnc(Nc3ccc(N4CCN(C)CC4)cc3)nc1-2 | 51.7 nM (active) and 74.2 nM (active) | 82 nM (active) and 209 nM (active) | 16.6 µM (active) | 14.8 µM (active) | 8.33 µM (active) |  | 14.1 µM (active) |  |  | 0.264 µM (active) | 0.372 µM (active) | 0.418 µM (active) | 5.01 µM (active) |  |
| CCc1ccc(C(=O)Nc2cc(CN3CCN(C)CC3)cc(C(F)(F)F)c2)cc1C#Cc1cnc2ccnn2c1 | 2.59 µM (active) and 2.06 µM (active) | 3.66 µM (active) and 1.84 µM (active) | inactive | inactive | inactive | inactive | 7.94 µM (active) | inactive |  |  | inactive |  | 10 µM (active) |  |
| N#Cc1ccnc(Nc2cc(C3CCN(C4COC4)CC3)cc(N3CCC(F)(F)C3)n2)c1 | 1.16 µM (active) and 118 nM (active) | 2.06 µM (active) and 235 nM (active) | 13.2 µM (active) | 13.2 µM (active) | 14.8 µM (active) |  | 10 µM (active) |  |  | 13.2 µM (active) | 13.2 µM (active) | 9.33 µM (active) | 15.8 µM (active) |  |
| Fc1ccc(CNc2ncnc3ccc(F)cc23)cc1 | 2.06 µM (active) | 1.84 µM (active) | inactive | inactive | inactive |  |  | 11.8 µM (active) |  | inactive | inactive | inactive |  |  |
| COc1ccc(-c2oc3c(CC=C(C)C)c(O)cc(O)c3c(=O)c2O)cc1 | 8.33 µM (active) | 13.2 µM (active) | inactive | inactive | inactive |  | inactive |  | -11% | inactive | inactive | inactive |  |  |
| COC(c1ccccc1)(c1ccccc1)[C@H](Oc1nc(C)cc(C)n1)C(=O)O | inactive | inactive | inactive | inactive | inactive |  | inactive |  | 2.42% and -1.06% |  |  |  |  |  |
| O=c1cc(CN2CCOCC2)occ1OCCCCCSc1ccnc2cc(C(F)(F)F)ccc12 | 11.8 µM (active) | 9.34 µM (active) | inactive | inactive | inactive |  |  |  |  | inactive | inactive | inactive | 15.8 µM (active) |  |
| COc1c(C)cnc(Cn2cnc3c(Cl)nc(N)nc32)c1C | 0.132 µM (active) | 0.235 µM (active) | 0.743 µM (active) | 0.662 µM (active) | 0.662 µM (active) |  | 1.78 µM (active) |  |  | 0.372 µM (active) | 0.264 µM (active) | 0.296 µM (active) | 2 µM (active) |  |
| O=C1NC(=O)C(c2cnc3ccccn23)=C1c1cn2c3c(cc(F)cc13)CN(C(=O)N1CCCCC1)CC2 | 231 nM (active) and 833 nM (active) | 51.7 nM (active) and 372 nM (active) | inactive | inactive |  | 0.166 µM (active) |  | 5.88 µM (active) |  | 0.0209 µM (active) | 0.0186 µM (active) | 0.0166 µM (active) |  | 0.588 µM (active) |
| Cc1cc([C@@H](C)Nc2ccccc2C(=O)O)c2nc(N3CCOCC3)cc(=O)n2c1 | 5.01 µM (active) and 5.25 µM (active) | 7.08 µM (active) and 5.25 µM (active) | 13.6 µM (active) | 12.1 µM (active) | 8.55 µM (active) |  |  |  |  | 13.6 µM (active) | 10.8 µM (active) | 9.59 µM (active) |  |  |
| CC(C)(C)c1nc2c3cc[nH]c(=O)c3c3cc(F)ccc3c2[nH]1 | 0.411 µM (active) | 0.651 µM (active) | 5.9 µM (active) | 4.69 µM (active) | 2.09 µM (active) |  | inactive |  |  |  |  |  |  |  |
| CCCc1cc(C(N)=S)ccn1 | inactive | inactive | inactive | inactive |  | inactive | inactive | inactive | 7.42% and -7.33% | inactive | inactive | inactive |  | inactive |
| Nc1ccccc1NC(=O)c1ccc(CNC(=O)OCc2cccnc2)cc1 | 651 nM (active) and 742 nM (active) | 366 nM (active) and 468 nM (active) | 2.64 µM (active) | 1.66 µM (active) |  | 2.64 µM (active) | 2 µM (active) | 2.35 µM (active) |  | 0.833 µM (active) | 0.743 µM (active) | 0.743 µM (active) | 11.2 µM (active) | 2.35 µM (active) |
